This passage reports growth results from PubChem BioAssay (NCI).

Compounds without any hit were thinned out: in the full panel of roughly 83,000, 20% have a hit.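 Single-dose data. Exposure time 48 hours. Values below 10 considered active.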 Values without a mark were called inactive. The source made the active and inactive calls.

Experiment in all cases: NCI-60 one-dose screen, 48 h (100 = growth as untreated, 0 = no growth, -100 = all killed)
Common to all, as to details: 10 µM unless noted

Assay [1] concerns NCI-H23 lung.
The test system of assay [2] is NCI-H226 lung.
In assay [3] the test system is NCI-H322M lung.
Assay [4] concerns HOP-62 NSCLC.
Assay [5] has as its system NCI-H460 lung.
Assay [6] relates to HOP-92 NSCLC.
Assay [7] concerns NCI-H522 lung.
The subject of assay [8] is A549/ATCC NSCLC.
The subject of assay [9] is 786-0 renal.
In assay [10] the test system is COLO 205 colon.

For `Cn1cc(C(=O)c2nc(-c3c[nH]c4ccc(F)cc34)no2)c2cc(F)ccc21`, the growth in assay [1] was 88%; in assay [2], 69.5%; in [3], 93.6%; in [4], 91.2%; in assay [5], 96.4%; in [6], 85.5%. Also, the growth in [7] is 80.1%; in [8] it was 104%; in assay [9], 103%; in assay [10], 94.5%.

As for `Cc1ccc(C2=NN3C(C2)c2cc(Br)ccc2OC32CCN(Cc3ccccc3)CC2)o1` (stereo not given), the growth was 94.9% in assay [1]; 86.9% in [2]; 92.7% in assay [3]; 104% in assay [4]; 98% in assay [5]; 80% in [6]. The growth in assay [7] is 89.1%; in assay [8], 96.3%; in assay [9], 103%; in assay [10], 105%.

For `Nc1ccn(-c2ccc(Br)cc2)c(=O)n1`, the growth is 88.8% in assay [1]; 128% in [2]; 120% in assay [3]; 102% in assay [4]; 105% in [5]; 74.6% in [6]. Besides, the growth is 88.5% in assay [7], 107% in [8], 102% in assay [9] and 198% in [10].

For `COc1nc2c(c(=O)n1C)CN(Cc1ccccc1)C=N2`, the growth in assay [1] is 103%; in assay [2], 109%; in assay [3], 128%; in assay [4] it was 94.2%; in assay [5], 116%; in assay [6], 21.2%. In addition, the growth in assay [7] is 95.1%; in assay [8], 87.6%; in assay [9] it was 103%; in [10], 107%.

Regarding `Cc1cc(N2CCCCC2)nc(NC2CCCC(Nc3ccnc4cc(Cl)ccc34)C2)n1` (stereo not given), the growth in assay [1] was -15.5% (active); in assay [2], -50.8% (active); in [3], -48.7% (active); in assay [4], -86.5% (active); in [5], -64.9% (active); in [6], -71.1% (active). In addition, the growth is -54.6% (active) in assay [7], -23.7% (active) in assay [8], -96% (active) in assay [9] and -85.8% (active) in assay [10].

For `O=[N+]([O-])c1ccc(Nc2nc(NCCN3CCOCC3)ncc2[N+](=O)[O-])cc1`, the growth in assay [1] is 89.9%; in [2], 92%; in assay [3], 85%; in assay [4], 96%; in assay [5] it was 94.4%; in assay [6] it was 89.9%. For the same compound, the growth in [7] was 72.6%; in assay [8], 98.9%; in assay [9] it was 92.6%; in [10], 97.1%.

Regarding `C#CCOc1ccc2ncnc(NCc3cccc(NC(=O)CCl)c3)c2c1`, the growth in [1] was 36.6% [8.25 µM]; in assay [2], 25.3% [8.25 µM]; in [3], 82.3% [8.25 µM]; in assay [4] it was 0.209% [8.25 µM] (active); in assay [5], 28.2% [8.25 µM]; in [6], 54.4% [8.25 µM]. Also, the growth in assay [7] was -62.8% [8.25 µM] (active); in [8], 50.4% [8.25 µM]; in [9], 39.2% [8.25 µM]; in [10], 54% [8.25 µM].

`O=C1c2cc3c(cc2-c2c1c1cc(F)c(F)cc1c(=O)n2CCCn1ccnc1)OCO3`: the growth was -11.2% (active) in [1]; -59.4% (active) in assay [2]; 14.5% in assay [3]; 1.96% (active) in assay [4]; -26% (active) in [5]; -7.1% (active) in assay [6]. Also, the growth in assay [7] is -26.9% (active); in assay [8], -93.5% (active); in assay [9], 8.02% (active); in assay [10], -4.37% (active).

For `Nc1n[nH]c2cc(F)c([C@@H]3Nc4ccc5[nH]ncc5c4[C@H]4C5CCC(C5)[C@@H]34)cc12` (stereo not given in full), the growth in assay [1] was 26.4%; in [2], 15%; in assay [3] it was 54.7%; in assay [4] it was 26.1%; in assay [5] it was -11.2% (active); in assay [6], 45.7%. For the same compound, the growth in assay [7] is -19% (active); in assay [8] it was 8.81% (active); in assay [9] it was 25.4%; in [10] it was -26.9% (active).

Consider `CN1CCN(c2nc(NCCCNc3ccnc4cc(Cl)ccc34)c3ccccc3n2)CC1`, for which the growth in [1] is 72.5%; in [2] it was 70%; in [3], 64.3%; in [4] it was 49%; in assay [5], 28.5%; in assay [6], 68.4%. For the same compound, the growth in assay [7] was 20.2%; in assay [8] it was 29.2%; in assay [9] it was 74.6%; in assay [10], -6.18% (active).

`Cn1cc(C(=O)c2nc(-c3c[nH]c4ccc(Br)cc34)no2)c2cc(F)ccc21`: the growth is 84.9% in assay [1]; 81.5% in [2]; 95.7% in [3]; 103% in assay [4]; 97% in assay [5]; 85.4% in [6]. Further, the growth in assay [7] is 90.5%; in assay [8], 104%; in assay [9], 103%; in assay [10], 98.3%.

For the compound `Cc1cc(N2CCOCC2)nc(NCc2cc(Nc3ccnc4cc(Cl)ccc34)ccc2F)n1`, the growth was -32.9% (active) in [1]; 16.1% in assay [2]; -27.6% (active) in assay [3]; -63% (active) in assay [4]; -65.7% (active) in assay [5]; -30.8% (active) in [6]. The growth in [7] is -61% (active); in [8], -49.4% (active); in assay [9], -93.7% (active); in assay [10] it was -70.9% (active).

For `CC(C)(C)c1cc(C(C)(C)C)cc(S(=O)(=O)Nc2cc3ccccc3cc2C(=O)NCCN)c1`, the growth in assay [1] is 85.7%; in assay [2] it was 73.8%; in assay [3], 64.2%; in [4], 83.1%; in assay [5], -20.3% (active); in [6] it was 50%. Further, the growth was 48% in assay [7], 38.6% in assay [8], 86.3% in assay [9] and -85.6% (active) in [10].

On to `COc1ccc(C(=O)c2sc3nc4c(c(-c5cccnc5)c3c2N)CCCC4)cc1OC`, for which the growth in assay [1] was 97.7%; in assay [2] it was 86.3%; in [3], 99.5%; in assay [4] it was 80.7%; in [5], 77.4%; in assay [6] it was -11.7% (active). Besides, the growth in [7] was 83%; in assay [8], 82.2%; in assay [9], 87.5%; in [10], 94.6%.

Regarding `Cc1cc(N2CCOCC2)nc(N[C@@H]2CCC[C@H](Nc3ccnc4cc(Cl)ccc34)C2)n1`, the growth is 62% in assay [1]; 34.2% in assay [2]; 27.2% in [3]; -15.2% (active) in [4]; 12.2% in assay [5]; -21.7% (active) in assay [6]. Moreover, the growth in [7] is -26.8% (active); in [8], 13.8%; in [9] it was -73% (active); in assay [10], -82% (active).

On to `CCN(CC)c1ccc(/C=N\NC(=O)/C=C/C=C/c2ccc3c(c2)OCO3)c(O)c1`, for which the growth in assay [1] was 49.7%; in assay [2] it was 49.5%; in assay [3], 31.2%; in [4], 28.5%; in [5], 19.8%; in assay [6], 48.4%. For the same compound, the growth in [7] is 12.5%; in assay [8], 53.3%; in assay [9], 47.2%; in assay [10] it was 39.9%.

For `CC(C)CSc1nc(N)nc2c1ncn2C1OC(CO)C(O)C1O` (stereo not given), the growth was 106% in [1]; 101% in assay [2]; 101% in assay [3]; 95.2% in [4]; 104% in assay [5]; 147% in [6]. Besides, the growth in [7] was 92.6%; in assay [8] it was 102%; in assay [9] it was 121%; in [10], 101%.

`O=c1ccccc(-c2ccc(-c3ccco3)cc2)c1O`: the growth is 19.1% in assay [1]; 21.7% in assay [2]; 21.6% in assay [3]; 6.97% (active) in assay [4]; 2.15% (active) in assay [5]; 60.1% in [6]. Moreover, the growth is 27.3% in assay [7], 13.3% in assay [8], 10.6% in assay [9] and 26.3% in assay [10].

As to `COc1ccc(C(=O)COc2ccc(/C=C3\COc4ccc(OC)cc4C3=O)cc2)cc1`, the growth in assay [1] is 77.6%; in [2], 85.9%; in [3], 96.1%; in [4] it was 110%; in [5], 104%; in [6] it was 77.7%. Also, the growth in assay [7] was 70.1%; in [8], 77.9%; in assay [9], 90.5%; in assay [10] it was 122%.

Take `N#CN1CC[C@H](C(=O)Nc2cc3cc(C(N)=O)ccc3cn2)C1`: the growth is -8.58% (active) in assay [1]; -10% (active) in assay [2]; 13.6% in assay [3]; -27.1% (active) in assay [4]; 6.93% (active) in assay [5]; -6.94% (active) in assay [6]. For the same compound, the growth in assay [7] was -50% (active); in [8], 1.68% (active); in assay [9], 4.19% (active); in [10], -70.1% (active).

For `Cc1cc(N[C@@H]2CCC[C@H](Nc3ccnc4cc(Cl)ccc34)C2)nc(N2CCCCCC2)n1`, the growth in assay [1] is -30.3% (active); in assay [2] it was -38.9% (active); in assay [3] it was -37.8% (active); in assay [4] it was -69.7% (active); in [5], -70.9% (active); in assay [6], -77.7% (active). In addition, the growth in assay [7] is -61.5% (active); in assay [8], -48.9% (active); in assay [9] it was -96.1% (active); in assay [10], -79.3% (active).

Take `COc1cc(C(=O)/C=C/c2cccnc2Nc2ccc(Cl)cc2)cc(OC)c1OC`: the growth in assay [1] was -17.5% (active); in assay [2], -82.7% (active); in assay [3], 9.66% (active); in assay [4], -68.6% (active); in assay [5] it was 4.24% (active); in [6], -54.5% (active). Moreover, the growth in [7] was -58.4% (active); in assay [8], -29.2% (active); in assay [9] it was -83.4% (active); in assay [10] it was -81.4% (active).

Turning to `CCOC(=O)c1c(C(=O)OCC)c2cc(-c3ccn4c(C(=O)c5ccccc5)c(C(=O)OCC)c(C(=O)OCC)c4c3)ccn2c1C(=O)c1ccccc1`, the growth is 88.8% in [1]; 93.1% in assay [2]; 99.9% in assay [3]; 97.4% in assay [4]; 98.3% in assay [5]; 52.4% in assay [6]. Further, the growth is 75.6% in assay [7], 91.5% in assay [8], 98.4% in assay [9] and 109% in [10].

Consider `N#Cc1nnn(-c2ccc(S(N)(=O)=O)cc2)c1NC(=O)CCl`, for which the growth in [1] is 100%; in assay [2], 95.5%; in [3] it was 93.4%; in assay [4], 92.2%; in assay [5], 104%; in assay [6], 96.1%. Besides, the growth in assay [7] is 95%; in [8], 92.9%; in assay [9], 98%; in [10] it was 110%.

Regarding `C=CC(=O)Nc1cccc(-c2nc(SC)nc(NCCc3ccc(OC)c(OC)c3)c2C#N)c1`, the growth in assay [1] is 47.6%; in assay [2], 40.8%; in [3], 90.9%; in assay [4], 75.1%; in assay [5], 74.6%; in assay [6] it was 62.2%. Moreover, the growth in assay [7] is 39.2%; in assay [8] it was 46.9%; in [9] it was 68.2%; in assay [10], 77.8%.

As for `COc1cccc2c1C(=O)c1c(O)c3c(c(O)c1C2=O)C[C@](O)(C(=O)CO)C[C@H]3O[C@@H]1C[C@@H](NC(=O)CCCCCN(C)C2(c3ccc(F)cc3)CC3CCC2C3)[C@H](O)[C@@H](C)O1` (stereo not given in full), the growth in [1] is 40.8%; in assay [2] it was 59.3%; in assay [3] it was 53.7%; in [4], 46.9%; in assay [5], -84.2% (active); in assay [6], 51.6%. The growth is -83.1% (active) in [7], 19.7% in assay [8], -92.7% (active) in assay [9] and -63.7% (active) in assay [10].
